We go through 26 molecules from PubChem BioAssay (NCATS).

Unmarked numbers belong to inactive results. Records with an inconclusive call do not appear. Activity calls are given as the source filed them. Calls follow the shape of the dose curve; as a rule, active = well fitted curve in the direction sought with a large enough effect; inconclusive = small, poorly fitted or top-dose-only effect, or another doubt; inactive = no such curve, though single readings can be large; an effect the other way counts as inactive or inconclusive. Where a SMILES comes first, the peptide text is derived from it.

Test [1] can be described thus: Primary fluorescence-based thiol-reactive (MSTI) qHTS assay for identification of artifact compounds. (AID 1845221). Also: nearly all actives have a fitted effect of over 65% in size. Also: potency is read from the fitted curve at half-maximal effect.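 As to activity change, negative = thiol reactive: thiol-reactive compounds lower the probe fluorescence signal.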 As to conditions: MSTI thiol-reactivity probe, 1 h; series mostly up to 53.8 µM. The method in brief:
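qHTS titration of compound; 4 uM MSTI, PBS pH 7.4, 2% DMSO; 1 h RT, dark; fluorescence 525/598 nm; normalized to Acetyl-MSTI and MSTI; 4-parameter Hill fit.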

Test [2] relates to Nanoluciferase (engineered Oplophorus gracilirostris luciferase). Nature of the test: Primary Nanoluciferase (NLuc) qHTS assay for identification of artifact compounds. (AID 1845222).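 Also: 0% = DMSO and -100% = no enzyme.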 The note with it: NLuc-conditioned medium, Nano-Glo luminescence, 5 min; series mostly up to 54.1 µM. The method in brief: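 Concentration-response data were obtained by luminescence after 5 min with Nano-Glo substrate at 1:100. The enzyme was diluted S16 NLuc-expressing cell medium, preincubated with compound for 15 min at RT. Curves were fitted with a 4-parameter Hill model.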
A general note: Quantitative high-throughput screening tests each substance at several concentrations.

Test [3] is described as follows: Primary redox qHTS assay for identification of artifact compounds. (AID 1845223).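 Also: 0% = DMSO and 100% = reference compound.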 The note with it: Amplex Red/HRP redox cycling with DTT, fluorescence; series mostly up to 53.8 µM. The method in brief:
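Redox-cycling detection via DTT (250 uM final) oxidation coupled to Amplex Red (25 uM)/HRP (250 mU/mL) in HBSS. 15 min preincubation plus 30 min after DTT, room temperature. Ex/Em 525/598 nm; 4-parameter Hill fit against DMSO and 10 uM DA3003.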

As to `COc1cc(C[C@H]2COC(=O)[C@@H]2Cc2ccc(O)c(OC)c2)ccc1O`, the Potency in test [1] was 14.7 µM (active). Also, the Potency entry in test [2] and in test [3] was “inactive” in each case.
As for `COc1cc(C2Oc3c(OC)cc(/C=C/C(=O)OC[C@H]4O[C@@H](OC(C)(C)C(=O)O)[C@H](O)[C@@H](O)[C@@H]4O)cc3C2CO)ccc1O` (stereo partly drawn), the Potency entry in test [1], in test [2] and in test [3] was “inactive” in each case.
With `C=C1C2=CC(O)C(C)C1(C)CC/C(C)=C/CCC1(C)OC1C2=O` (stereo not drawn), the Potency result in test [1], in test [2] and in test [3] was “inactive” throughout.
As to `COC1CCCC/C(C)=C/C2C=C(C)C(C)C3C(CC(C)C)NC(=O)C23C(=O)C1` (stereo not drawn), the Potency entry in test [1], in test [2] and in test [3] was “inactive” each time.
In the case of `COc1cc(/C=C/C(=O)OC2CC3CCC2(C)C3(C)C)ccc1O` (stereo not drawn), the Potency entry in test [1], in test [2] and in test [3] was “inactive” throughout.
Turning to `OC1COC(OCC2OC(OCCc3ccccc3)C(O)C(O)C2O)C(O)C1O` (stereo not drawn), in test [1], the Potency was 4.12 µM (active). Also, the Potency entry in test [2] and in test [3] was “inactive” throughout.
Take `CCn1cc(C2=NOC(C(=O)Nc3c(C)n(C)n(-c4ccccc4)c3=O)C2)c(C)n1` (stereo not drawn): the Potency result in test [1], in test [2] and in test [3] was “inactive” throughout.
In the case of `C[C@@H](O)[C@H](N)C(=O)N1CCC[C@H]1C(=O)N1CCC[C@H]1C(=O)N[C@H](C(N)=O)[C@@H](C)O` (H-TPPT-NH2), the activity change, negative = thiol reactive in test [1] was -5.11% [at 11.5 µM]. The activity, negative = inhibition in test [2] is 4.97% [at 11.6 µM]. Also, in test [3], the redox activity (% of DA3003) is 17.6% [at 11.5 µM].
On to `COc1c2c(c(C)c3c1C(=O)OC3)O[C@@]1(C)C[C@@H](O)[C@]34O[C@](OC)(CC[C@]3(C)[C@H]1C2)OC4(C)C`, for which the Potency entry in test [1], in test [2] and in test [3] was “inactive” in each case.
Consider `C[C@@H]1CCC2C(C)(C)[C@H](O)CC[C@]2(C)[C@@]12Cc1c(O)cc3c(c1O2)CN(CCO)C3=O` (stereo partly drawn), for which the Potency result in test [1], in test [2] and in test [3] was “inactive” in each case.
`CC12CC34C=CC(=O)C(C)(CCC(=O)O)C3C(CC1C4)O2` (stereo not drawn): the Potency result in test [1], in test [2] and in test [3] was “inactive” throughout.
As to `C[C@H]1CC[C@@]2(OC1)O[C@H]1CC3C4CC=C5C[C@H](O)C[C@@H](O[C@@H]6O[C@@H](C)[C@H](O)[C@@H](O)[C@H]6O[C@@H]6O[C@@H](C)[C@H](O)[C@@H](O)[C@H]6O)[C@]5(C)C4CC[C@]3(C)[C@H]1[C@@H]2C` (stereo partly drawn), the Potency result in test [1], in test [2] and in test [3] was “inactive” each time.
Turning to `CCC1CC2C(C)=CC3CCCCC3C2(C)C2(OC(=O)C(C)(O)OC2=O)O1` (stereo not drawn), the Potency entry in test [1], in test [2] and in test [3] was “inactive” in each case.
Turning to `O=c1ccn(C2OC(CO)C(O)C2O)c(=O)[nH]1` (stereo not drawn), the Potency result in test [1], in test [2] and in test [3] was “inactive” throughout.
Take `C=CCc1ccc(O[C@@H]2O[C@H](CO[C@@H]3O[C@H](CO)[C@@H](O)[C@H](O)[C@H]3O)[C@@H](O)[C@H](O)[C@H]2O)c(O)c1`: the Potency result in test [1], in test [2] and in test [3] was “inactive” throughout.
With `COc1cc(O[C@@H]2O[C@H](CO)[C@@H](O)[C@H](O)[C@H]2O)c(CCC(=O)OC[C@H]2O[C@@H](Oc3cc(OC)c(C4OC(=O)C(C)(O)C4O)cc3CCC(=O)O)[C@H](O)[C@@H](O)[C@@H]2O)cc1C1OC(=O)C(C)(O)C1O` (stereo partly drawn), the activity change, negative = thiol reactive in test [1] was 56% [at 11.5 µM]. Further, the activity, negative = inhibition in test [2] was 0.289% [at 11.6 µM]. Moreover, the redox activity (% of DA3003) in test [3] was -16.2% [at 11.5 µM].
As to `COc1cc(C2Oc3c(OC)cc(CCCO[C@@H]4O[C@H](CO)[C@@H](O)[C@H](O)[C@H]4O)cc3C2CO)ccc1O` (stereo partly drawn), in test [1], the Potency was 13 µM (active). For the same molecule, the Potency entry in test [2] and in test [3] was “inactive” each time.
In the case of `CC(C)(C)NCC(O)COc1cccc2c1CCCC2=O` (stereo not drawn), the Potency result in test [1], in test [2] and in test [3] was “inactive” in each case.
As for `CCn1c2ccccc2c2cc(CNC)ccc21`, the Potency result in test [1], in test [2] and in test [3] was “inactive” each time.
For the molecule `COc1cc(C2OCC3C(c4ccc(OC5OC(CO)C(O)C(O)C5O)c(OC)c4)OCC23)ccc1O` (stereo not drawn), the Potency result in test [1], in test [2] and in test [3] was “inactive” in each case.
`O=C(O)CCc1cccc(O[C@@H]2O[C@H](CO)[C@@H](O)[C@H](O)[C@H]2O)c1O`: in test [1], the Potency is 8.26 µM (active). Moreover, the Potency result in test [2] and in test [3] was “inactive” throughout.
`CC1=CC2(O)/C=C/C(C)(O)CC(O)/C=C/C(=O)OC23C(=O)NC(CC(C)C)C3C1C` (stereo not drawn): the Potency entry in test [1], in test [2] and in test [3] was “inactive” in each case.
Turning to `COc1cc(N2CCC(O)CC2)ccc1Nc1cc(Nc2ccccc2S(=O)(=O)C(C)C)c2cc[nH]c2n1`, the Potency in test [1] was 0.927 µM (active). The Potency entry in test [2] and in test [3] was “inactive” each time.
Take `CC(C)(OC1OC(CO)C(O)C(O)C1O)C1CCC(O)(CO)C2CC(O)C(C)(O)C2C1` (stereo not drawn): the Potency result in test [1], in test [2] and in test [3] was “inactive” throughout.
With `NC(=O)c1cccc(-c2cc(O)cc(OC(=O)NC3CCCCC3)c2)c1`, the Potency result in test [1], in test [2] and in test [3] was “inactive” in each case.
On to `C[C@@H]1C(=O)O[C@H]2CC34[C@H]5C[C@@H](C(C)(C)C)C36[C@@H](OC(=O)[C@@H]6O)O[C@@]4(C(=O)O5)[C@]21O` (stereo partly drawn), for which the Potency result in test [1], in test [2] and in test [3] was “inactive” each time.
